According to PubChem BioAssay (NCATS):
Records with an inconclusive call do not appear. Calls of active or inactive are those of the source. Calls follow the shape of the full dose curve.

Assay: Primary qHTS to identify inhibitors of SARS-CoV-2 cell entry (AID 1645846); also: nearly all actives have a fitted effect of over 45% in size
Conditions: SARS-CoV-2 pseudovirus cell entry assay, luminescence; activity change, negative = inhibition: at 57.1 µM (top of the series) unless noted; series mostly up to 57.1 µM
From the text: Assay Provider: Wei Zheng, Ph.D.
National Center for Advancing Translational Sciences, National Institute of Health, Rockville, MD.
SARS-CoV-2 spike protein, within the viral envelope, mediates viral attachment and infection of host cells. The SARS-CoV-2 spike protein specifically binds to the host receptor ACE2 (Angiotensin-converting enzyme 2). This interaction promotes endocytosis of the viral particle, additional events lead to viral-host cell membrane fusion and release of the viral contents, allowing viral replication.
While SARS-CoV-2 requires BSL-3 facilities for live virus work, pseudotyped partices (PP) that incorporate SARS-CoV-2 spike proteins without replication elements could facilitate studies on viral entry mechanisms in a BSL-2 setting. This PP cell entry assay could also enable screening of small molecule compound libraries in BSL-2 setting to identify inhibitors of SARS-CoV-2 cell entry.
PROTOCOL TABLE (format as described by Inglese J, Shamu CE and Guy RK. 2007)
SEQUENCE No. (e.g., 1, 2, 3, etc.); […] (e.g., Cells, Incubation, Reagent, etc.); VALUE and DESCRIPTION.
1. Cells. Seed 1500 HEK293-ACE2 cells (Expi293F with stable expression of human ACE2) in 2 uL/well media (DMEM, 10% FBS, 1x L-glutamine, 1x Pen/Strep, 1 ug/ml puromycin) in white 1536-well assay plates (Greiner #782073).
2. Incubation. Incubate at 37C with 5% CO2 overnight (~16 h).
3. Compounds. Dispense 23 nL/well compounds in DMSO via pin transfer.
4. Incubation. Incubate for 1 hr at 37C 5% CO2.
5. Reagent. Dispense 2 uL/well of SARS-CoV-2-S pseudotyped particles. [a] PPs are produced with murine leukemia virus pseudotyping. [b] SARS-CoV-2-S is Wuhan-Hu-1 sequence (BEI #NR-52420) with C-terminal 19 amino acid truncation.
6. Centrifuge. […]
7. Incubation. Incubate at for 48 hr at 37C 5% CO2
8. Centrifuge. Remove supernatant with gentle centrifugation using a Blue Washer (BlueCat Bio).
9. Reagent. Dispense 4 uL/well of Bright-Glo Luciferase detection reagent (Promega #E2620).
10. Incubation. Incubate for 5 min at room temperature.
11. Detection. Read luminescence signal (Viewlux plate reader, PerkinElmer). Data was normalized with wells containing SARS-CoV-2-S PP as 100%, and wells containing bald PP (no fusion protein) as 0%.
Potency is read from the fitted curve at half-maximal effect.

| SMILES | activity change, negative = inhibition | outcome | Potency |
| --- | --- | --- | --- |
| Cc1c(Cn2c(C)nc3c(C(=O)O)cc(N4CCOCC4)cc32)cccc1C(F)(F)F | -3.96% |  |  |
| N#Cc1cc(NC(=O)Nc2nnc(-c3ccncc3)s2)ccc1-c1cn[nH]c1 |  | inactive |  |
| COc1cc2ncnc(Nc3cc(Br)c(O)c(Br)c3)c2cc1OC | -28.4% |  |  |
| COc1ccc([C@@H]2CC(=O)c3c(O)cc(O[C@@H]4O[C@H](CO[C@@H]5O[C@@H](C)[C@H](O)[C@@H](O)[C@@H]5O)[C@@H](O)[C@H](O)[C@@H]4O)cc3O2)cc1O | -5.46% |  |  |
| C[C@]12CC[C@@H]3c4ccc(O)cc4CC[C@H]3[C@H]1[C@@H](O)[C@@H](O)[C@H]2O |  | inactive |  |
| COc1cc2nccc(Oc3ccc(NC(=O)NC4CC4)c(Cl)c3)c2cc1C(N)=O | -21.3% |  |  |
| C[C@]1(c2nc3c(C(N)=O)cccc3[nH]2)CCCN1 | -3.68% |  |  |
| Cc1cc(Cl)ccc1OCCCC(=O)NO | -10.4% |  |  |
| Nc1ncnc2ccccc12 | 2.32% |  |  |
| O=C(O)c1ccccc1C(=O)Nc1ccc(-c2ccccc2)cc1 |  | inactive |  |
| O=C1CCCC(=O)C1C(=O)c1ccc(C(F)(F)F)cc1[N+](=O)[O-] |  | inactive |  |
| O=C(O)C1CCCN(CCC=C(c2ccccc2)c2ccccc2)C1 (stereo not given) | -1.36% |  |  |
| COc1ccc(CCC(=O)Nc2nc3ccc(Cl)cc3s2)cc1OC |  | inactive |  |
| COc1ccc2cc(-c3nc(-c4ccc(S(C)=O)cc4)[nH]c3-c3ccncc3)ccc2c1 (stereo not given) |  |  | 31.6 µM (active) |
| CN1N=C(N)c2cn([C@@H]3O[C@H](COP(=O)(O)O)[C@@H](O)[C@@H]3O)c3ncnc1c23 | -94.7% |  |  |
| C[C@H]1COC2=C1C(=O)C(=O)c1c2ccc2c1CCCC2(C)C | -2.76% |  |  |
| COc1ccc(-c2cnc3c(-c4cccc5ncccc45)cnn3c2)cc1 |  | inactive |  |
| C[C@@H]1CCO[C@H]2Cn3cc(C(=O)NCc4ccc(F)cc4F)c(=O)c(O)c3C(=O)N12 | -84% |  |  |
| Oc1ccc(-c2ccc(-c3cc(Nc4cccc(CNC5CC5)c4)n[nH]3)cc2)c(O)c1 |  |  | 10 µM (active) |
| N#Cc1c(N(CC(=O)O)CC(=O)O)sc(C(=O)O)c1CC(=O)O |  | inactive [at 0.702 µM] |  |

| SMILES | activity change, negative = inhibition | outcome | Potency |
| --- | --- | --- | --- |
| CCN(CC)CCCCNc1ncc2c(n1)N(C)C(=O)N(c1c(Cl)c(OC)cc(OC)c1Cl)C2 |  |  | 6.31 µM (active) |
| CCOc1ccccc1N=Nc1c(C)[nH]n(-c2nc(-c3ccccc3)cs2)c1=O |  | inactive |  |
| CCNC(=O)CCC/C=C\C[C@@H]1[C@@H](/C=C/C(O)CCc2ccccc2)[C@@H](O)C[C@@H]1O (stereo not given in full) | -23.1% |  |  |
| CC(C)(OCc1nn(Cc2ccccc2)c2ccccc12)C(=O)O |  | inactive |  |
| COc1cc(Nc2ncc(F)c(Nc3ccc4c(n3)N(COP(=O)(O)O)C(=O)C(C)(C)O4)n2)cc(OC)c1OC |  | inactive |  |
| Cn1cc(C[C@@H](N)C(=O)O)c2ccccc21 | -6.52% [at 11.3 µM] |  |  |
| COC(=O)Nc1ccc(-c2nc(N3CCOCC3)c3cnn(C4CCN(Cc5cccnc5)CC4)c3n2)cc1 |  |  | 6.31 µM (active) |
| O=C1Nc2ccc(I)cc2/C1=C/c1cc(Br)c(O)c(Br)c1 | -7.81% |  |  |
| O=C(O)CCCc1c[nH]c2ccccc12 | 0.874% |  |  |
| COc1ccc(-c2cc(=O)c3c(O)cc(O)cc3o2)cc1O |  | inactive |  |
| CCOC(=O)C1=C(C)NC(=S)NC1c1cccc(O)c1 (stereo not given) | -13.9% |  |  |
| COc1ccc(C2(C#N)CCC(C(=O)O)CC2)cc1OC1CCCC1 (stereo not given) | -18.7% | inactive |  |
| Nc1nc(N)c2nc(-c3cccc(O)c3)c(-c3cccc(O)c3)nc2n1 | -9.58% |  |  |
| CC(=O)N1N=C(c2ccc(N)cc2)c2cc3c(cc2C[C@H]1C)OCO3 | -4.19% |  |  |
| CC(C)c1cnn2c(NCc3ccccc3)cc(NCCCCCCN)nc12 |  |  | 22.4 µM (active) |
| COc1cc(C)c(C=CC(C)=CC=CC(C)=CC(=O)O)c(C)c1C |  | inactive |  |
| O=C1CCC(C(=O)O)N1 (stereo not given) | -17.5% |  |  |
| CC(=O)SCC(Cc1ccccc1)C(=O)NCC(=O)OCc1ccccc1 (stereo not given) | -34.7% |  |  |
| O=C(CN1C(=O)C2(CCCC2)NC[C@H]1c1cc(F)cc(F)c1)Nc1ccc2c(c1)C[C@@]1(C2)C(=O)Nc2ncccc21 | -13.1% |  |  |
